Results filed as inconclusive are left out. A call without a number means that no potency is given here. Activity calls are given as the source filed them. The call rests on the fitted dose curve; in most records, active means well fitted inhibition curve with a large enough effect; inconclusive means small, poorly fitted or top-dose-only effect; inactive means flat fitted curve, though single readings scatter.
The molecules below were run on MCC-26 (assay: qHTS assay to identify novel small-molecules to repurpose for Merkel cell carcinoma treatment (AID 1296009; further: nearly all actives have a fitted effect of over 60% in size)). Conditions: MCC and control cell lines, CellTiter-Glo viability, 72 h; series mostly up to 46 µM.
Excerpt: MCC is a rare and aggressive neuroendocrine skin cancer with limited treatment options. Approximately 80% of MCCs have the Merkel cell polyomavirus (MCPyV) DNA integrated into the host genome (virus-positive: VP-MCC) and viral oncogenes drive oncogenesis. The remaining MCCs are virus-negative (VN-MCC) and are caused by UV mutagenesis. To identify novel treatments for VP-MCC and/or VN-MCC we screened three VP-MCC cell lines (WAGA, MKL-1, MKL-2), three VN-MCC cell lines (MCC-13, MCC-26, UISO), and four immortalized, non-transformed control cell lines (HaCaT, HEK293T, CRL7250, NIH-3T3) against ~2,400 compounds in the NCGC Pharmaceutical Collection (NPC) and ~1,900 compounds in the Mechanism Interrogation PlatE (MiPE). Using cell viability as a readout (CellTiter-Glo assay) we found both overlapping and distinct drugs that can be repurposed for the treatment of VP-MCC and VN-MCC.
A high-throughput screen was conducted in 1536-well white flat bottom plates (Corning) on a Kalypsys robotic system. Cell lines WAGA, MKL-1, MKL-2, MCC-13, MCC-26, UISO, HaCaT, HEK293T, CRL7250, and NIH-3T3 were screened against 2 small molecule annotated drug libraries NPC and MIPE in dose response (8 and 11 pt. respectively) measuring cell viability after 72 hours of incubation. […] A 1,536 pintool (Kalypsys) was used to transfer 23 nL of compound in DMSO to the 1,536-well assay plates. After 72 hr incubation at 37 degree celsius, 2.5 uL of CellTiter-Glo (Promega) was dispensed into each well using a BiorapTR. Plates were incubated at room temperature for 10 min, transferred to a ViewLux (PerkinElmer) and the luminescence was recorded using an exposure time of 2 seconds. Relative luminescence units (RLUs) were normalized to in-plate controls (no cells as a positive (cytotoxicity) control, DMSO as negative control) and the normalized data was processed using NCATS in-house software.
Potency means the concentration at half of the fitted maximal effect.

**Q.** Which Potency does the source give for `O=C(Nc1ccc(OC(F)(F)F)cc1)c1sccc1NCc1ccnc2ccccc12` here?
**A.** The Potency was “inactive”.

**Q.** `O=C(C=Cc1ccc(O)cc1)c1ccc(O)cc1O` was tested. Which Potency did it give?
**A.** Its Potency is “inactive”.

**Q.** With `CCCCCCOC(=O)N=C(N)c1ccc(NCc2nc3cc(C(=O)N(CCC(=O)OCC)c4ccccn4)ccc3n2C)cc1` as the molecule, how does the Potency read?
**A.** Its Potency is “inactive”.

**Q.** With `CN1CCc2c(n(Cc3ccc(C(=O)NO)cc3)c3ccccc23)C1` as the molecule, how does the Potency read?
**A.** Its Potency is “inactive”.

**Q.** For `CCC(=C(c1ccc(O)cc1)c1ccc(OCCNC)cc1)c1ccccc1`, which Potency is on record?
**A.** Its Potency is “inactive”.

**Q.** For `COc1nccc(-c2c(-c3ccc(F)cc3)ncn2C2CCC(O)CC2)n1` (stereo not given), which Potency is on record?
**A.** The Potency was “inactive”.

**Q.** For `O[C@@H](COc1cccc2ncccc12)CN1CCN(C2c3ccccc3[C@@H]3[C@H](c4ccccc42)C3(F)F)CC1` (stereo not given in full), which Potency is on record?
**A.** Its Potency is “inactive”.

**Q.** Which Potency does the source give for `N#Cc1ccc(Oc2ccc3c(c2)COB3O)cc1` here?
**A.** The Potency was “inactive”.

**Q.** With `CC1CNc2c(cccc2S(=O)(=O)N[C@@H](CCCN=C(N)N)C(=O)N2CC[C@@H](C)C[C@@H]2C(=O)O)C1` (stereo not given in full) as the molecule, how does the Potency read?
**A.** The Potency was “inactive”.

**Q.** `O=C(O)CCC=CCC[C@@H]1[C@H](N2CCCCC2)[C@@H](O)C[C@@H]1OCc1ccc(-c2ccccc2)cc1` was tested. Which Potency did it give?
**A.** Its Potency is “inactive”.

**Q.** How did the Potency turn out when `CN1C(=O)C(Cc2c[nH]c3ccccc23)NC1=S` (stereo not given) was run?
**A.** Its Potency is “inactive”.

**Q.** For `O=C(NCCCCN1CCOCC1)c1cc2ccccc2o1`, which Potency is on record?
**A.** The Potency was “inactive”.

**Q.** Which Potency does the source give for `OC1CCC(Nc2ncc3nc(Nc4c(F)cc(F)cc4F)n([C@@H]4CCOC4)c3n2)CC1` (stereo not given in full) here?
**A.** The Potency was “inactive”.

**Q.** Which Potency does the source give for `C[C@H](c1ccc(F)cc1CCCC(=O)O)N(c1cc(F)ccc1F)S(=O)(=O)c1ccc(Cl)cc1` here?
**A.** The Potency was “inactive”.

**Q.** How did the Potency turn out when `O=C(O)Cc1cccc(OCCCN(Cc2cccc(C(F)(F)F)c2Cl)CC(c2ccccc2)c2ccccc2)c1` was run?
**A.** The Potency was 26.4 µM (active).

**Q.** With `O=C1C(c2c(O)[nH]c3ccccc23)=Nc2ccccc21` as the molecule, how does the Potency read?
**A.** The Potency was “inactive”.

**Q.** With `CNC(=O)[C@H](Cc1ccccc1)NC(=O)[C@H](CC(C)C)[C@H](CSc1cccs1)C(=O)NO` as the molecule, how does the Potency read?
**A.** The Potency was “inactive”.

**Q.** How did the Potency turn out when `OC(c1cc(C(F)(F)F)nc2c(C(F)(F)F)cccc12)C1CCCCN1` (stereo not given) was run?
**A.** Its Potency is “inactive”.

**Q.** Which Potency does the source give for `OC[C@H]1O[C@@H](O[C@H]2[C@@H](O)[C@@](O)(CO)O[C@@H]2CO)[C@H](O)[C@@H](O)[C@@H]1O` here?
**A.** Its Potency is “inactive”.

**Q.** Which Potency does the source give for `NCc1c[nH]c(=S)n1[C@H]1CCc2c(F)cc(F)cc2C1` here?
**A.** Its Potency is “inactive”.

**Q.** Which Potency does the source give for `CCN1C[C@H](C)n2c(c(O)c3c(=O)n(Cc4ccc(F)c(Cl)c4)nc(C(=O)NC)c32)C1=O` here?
**A.** The Potency was “inactive”.

**Q.** How did the Potency turn out when `Cc1nc(C(=O)NCC(=O)O)c(O)c2ccc(Oc3ccccc3)cc12` was run?
**A.** The Potency was “inactive”.

**Q.** `Cc1nc2c([nH]1)CCN(C(=O)c1ccc(NC(=O)c3ccccc3-c3ccccc3)cc1)c1ccccc1-2` was tested. Which Potency did it give?
**A.** The Potency was “inactive”.

**Q.** How did the Potency turn out when `CC1(C)C(N(O)C(=O)Nc2ccc(Cl)cc2)N(c2ccc(Cl)cc2)C(=O)N1CC(=O)NN=CC=Cc1ccc([N+](=O)[O-])o1` (stereo not given) was run?
**A.** Its Potency is “inactive”.

**Q.** `CN(C)CCOc1ccc(C(=C(CCCl)c2ccccc2)c2ccccc2)cc1` was tested. Which Potency did it give?
**A.** The Potency was “inactive”.

**Q.** For `C[C@@H]1CCO[C@H]2Cn3cc(C(=O)NCc4ccc(F)cc4F)c(=O)c(O)c3C(=O)N12`, which Potency is on record?
**A.** The Potency was “inactive”.

**Q.** How did the Potency turn out when `CN(CC=CC#CC(C)(C)C)Cc1cccc2ccccc12` was run?
**A.** The Potency was “inactive”.

**Q.** For `CS(=O)(=O)c1ccc(C2=C(c3ccccc3)C(=O)OC2)cc1`, which Potency is on record?
**A.** The Potency was “inactive”.

**Q.** Which Potency does the source give for `Cc1cnc(CNC(=O)c2c(=O)c3ccc(N4CCCN(C)CC4)nc3n3c2sc2ccccc23)cn1` here?
**A.** Its Potency is “inactive”.

**Q.** Which Potency does the source give for `C[C@@H](NC(=O)c1ncnc(N)c1Cl)c1ncc(C(=O)Nc2cc(C(F)(F)F)c(Cl)cn2)s1` here?
**A.** The Potency was “inactive”.

**Q.** With `c1cc(OCCN2CCCCC2)cc(-c2n[nH]c3ccc(-c4ncn[nH]4)cc23)c1` as the molecule, how does the Potency read?
**A.** The Potency was “inactive”.

**Q.** Which Potency does the source give for `COc1ccc2nc3cc(Cl)ccc3c(Nc3cc(CN4CCCC4)c(O)c(CN4CCCC4)c3)c2n1` here?
**A.** The Potency was “inactive”.

**Q.** How did the Potency turn out when `Cc1cnc(-c2cc(N3CCN(C(=O)CCS(C)(=O)=O)CC3)ncc2Cl)c(C)c1` was run?
**A.** The Potency was “inactive”.

**Q.** `COc1cc2c(cc1OC)CC(=O)N(CCCN(C)C[C@H]1Cc3cc(OC)c(OC)cc31)CC2` was tested. Which Potency did it give?
**A.** Its Potency is “inactive”.

**Q.** `CC[C@H](C)n1cc(C)c2c(C(=O)NCc3c(C)cc(C)[nH]c3=O)cc(-c3ccc(N4CCNCC4)nc3)cc21` was tested. Which Potency did it give?
**A.** Its Potency is “inactive”.

**Q.** How did the Potency turn out when `COc1ccc(CCC(=O)Nc2nc3ccc(Cl)cc3s2)cc1OC` was run?
**A.** Its Potency is “inactive”.

**Q.** How did the activity change, negative = cytotoxicity turn out when `CN[C@H]1[C@@H](O[C@@H]2[C@H](O[C@@H]3[C@@H](O)[C@@H](O)[C@@H](N=C(N)N)[C@@H](O)[C@@H]3N=C(N)N)O[C@H](C)[C@@]2(O)C=O)O[C@@H](CO)[C@@H](O)[C@H]1O` was run?
**A.** Its activity change, negative = cytotoxicity is -1.52% [at 9.22 µM] (inactive).

**Q.** Which Potency does the source give for `C[C@@H]1CC=CC=CC=CC=C[C@@H](O[C@@H]2O[C@H](C)[C@@H](O)[C@H](N)[C@H]2O)C[C@@H]2O[C@](O)(C[C@@H](O)C[C@@H]3O[C@@H]3C=CC(=O)O1)C[C@H](O)[C@@H]2C(=O)O` here?
**A.** Its Potency is “inactive”.

**Q.** For `CCC[C@H](N[C@@H](C)C(=O)N1[C@@H]2CCCC[C@H]2C[C@H]1C(=O)O)C(=O)OCC`, which Potency is on record?
**A.** Its Potency is “inactive”.

**Q.** With `COc1ccc(-c2cc(=O)c3c(O)cc(O[C@@H]4O[C@H](CO[C@@H]5O[C@@H](C)[C@H](O)[C@@H](O)[C@@H]5O)[C@@H](O)[C@H](O)[C@@H]4O)cc3o2)cc1O` as the molecule, how does the Potency read?
**A.** The Potency was “inactive”.
